HTT promoter inh: HTT promoter inhibition. HEK293 HTT promoter firefly luciferase reporter, 24 h. Potency, µM (series often up to 57.5 µM), without a hit: at the top dose activity change, negative = inhibition, hits mostly inhibitors. hit rate 0.93% among 48,000; further: potency means the concentration at half of the fitted maximal effect; nearly all actives have a fitted effect of over 50% in size
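HEK293 luciferase promoter-reporter cells (2,500/well) plated 24 h, then compounds added at up to 57.5 uM final for 24 h at 37 °C. Firefly luminescence by Dual-Glo, normalized to vehicle (0%) and zero RLU (-100%).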
DRV1 agonist: activates human resolvin D1 receptor GPR32; O75388; CHO-K1 GPR32 beta-arrestin PathHunter luminescence, 90 min; zero percent set by DMSO-only wells; activation, % at 76.9 µM; hit rate 2.5% among 48,000; AID 1346428;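 active means activation of at least 60% and not above a set upper limit, about 1 call in 100 departs from these limits; inconclusive means activation of 40% to 60%, or above that upper limit; inactive means activation under 40%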; further: 0% is about no effect
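Using DMSO wells as EC0, agonist-induced signal was taken as chemiluminescence from beta-Gal reconstituted upon beta-arrestin recruitment to GPR32 in CHO-K1 cells after 90 min compound treatment.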
NTMT1 inhibitor: NTMT1 methyltransferase inhibition | Q9BV86 | Potency, µM (doses to about 114 µM), for inactives: top-dose activity change, negative = inhibition, hits mostly inhibitors | NTMT1 MTase-Glo SAH luminescence, purified enzyme | hit rate 2.5% among 59,000;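 further: potency means the concentration at half of the fitted maximal effect; plate controls were DMSO vehicle for no effect and no enzyme for full effect; nearly all actives have a fitted effect of over 65% in size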
HTT-AS promoter: activators of huntingtin-antisense promoter activity | Potency, µM (series often up to 57.5 µM), without a hit: at the highest dose activity change, positive = activation, most hits filed as activators | HEK293 HTT-AS promoter firefly luciferase reporter, 24 h; response scale: percent change from vehicle, -100% = no light | hit rate 0.24% among 48,000 | AID 1508624; further: potency means the concentration at half of the fitted maximal effect; nearly all actives have a fitted effect of over 55% in size
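HEK293 cells carrying firefly luciferase reporters were seeded at 2,500 per well in Opti-MEM and cultured for 24 h. They were then treated with compounds at up to 57.5 uM final for 24 h at 37 degrees C before Dual-Glo luminescence readout.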
FH mod: Identification of activators of human fumarate hydratase by quantitative high-throughput screening | FH coupled MDH/diaphorase resazurin fluorescence, 15 min | hit rate 0.22% among 54,000 | AID 1347055, 2019 | Fumarate hydratase, mitochondrial (Homo sapiens), P07954 | Potency, µM (doses to about 79.9 µM), without a hit: at the highest dose activity change, negative = inhibition, hits mostly inhibitors; further: potency means the concentration at half of the fitted maximal effect; on the % scale 0 is the no-effect control and ±100 the full control effect; the screen sought activators but most active calls are inhibition curves; nearly all actives have a fitted effect of over 45% in size
Target sequence (P07954 whole entry, looked up): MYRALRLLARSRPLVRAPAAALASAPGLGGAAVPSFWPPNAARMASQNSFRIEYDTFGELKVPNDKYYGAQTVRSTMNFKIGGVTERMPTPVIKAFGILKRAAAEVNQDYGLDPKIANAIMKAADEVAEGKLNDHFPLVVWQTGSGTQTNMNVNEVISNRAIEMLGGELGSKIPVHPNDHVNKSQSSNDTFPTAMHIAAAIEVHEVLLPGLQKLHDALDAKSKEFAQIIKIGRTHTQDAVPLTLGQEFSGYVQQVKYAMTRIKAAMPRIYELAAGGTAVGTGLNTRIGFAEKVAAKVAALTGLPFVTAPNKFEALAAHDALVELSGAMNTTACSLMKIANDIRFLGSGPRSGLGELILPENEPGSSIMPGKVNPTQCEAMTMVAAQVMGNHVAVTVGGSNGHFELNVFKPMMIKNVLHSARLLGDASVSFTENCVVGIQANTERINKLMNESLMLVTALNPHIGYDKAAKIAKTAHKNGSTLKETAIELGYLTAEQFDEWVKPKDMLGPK
Active calls of the source: *; ? = inconclusive; nt = no result shown; ! = not confirmed by another sample; [ ] = another dose, or the depositor's remark. A selection: hits, their analogues and other compounds. The true share with any hit is near 4.7%. Unless noted, the call rests on the fitted dose curve; in most records, active means well fitted curve in the direction sought with a large enough effect; inconclusive means small, poorly fitted or top-dose-only effect, or another doubt; inactive means no such curve, though single readings can be large; an effect the other way counts as inactive or inconclusive.

SMILES	HTT promoter inh	DRV1 agonist	NTMT1 inhibitor	HTT-AS promoter	FH mod
COc1ccc(CCNc2oc(COc3cccc(C)c3)nc2C#N)cc1OC	?	111*	7%	-32%	?
COc1cc(Cl)c(NS(=O)(=O)c2ccc(-c3coc(C)n3)cc2)c(OC)c1	?	83*	1%	-53%	-2%
CCSc1nc2c([nH]c3ccccc32)c(=O)n1-c1ccc(F)cc1	-11%	79*	-12%	-29%	7%
CCOC(=O)c1ccc(NC(=O)c2nsc3ccccc23)cc1	?	-28	?	-49%	-27%
COc1ccc(OC)c(NC(=O)CN(C)S(=O)(=O)c2ccc3[nH]c4c(c3c2)CCCC4)c1	-16%	0	-14%	-29%	?
COC1=CC(=O)O[C@@H](/C=C/c2ccccc2)[C@@H]1O	nt	nt	18%[57.5 µM]	nt	10%
Cc1ccc(/C=C/c2nc3ccccc3n2S(=O)(=O)c2cccc(Cl)c2)cc1	18%	40	?	31%	-12%
Clc1cccc(C2=NC(c3cccs3)=Nc3ccc(Br)cc3N2)c1	-13%	-20	89µM*	9%	?
COCCCNc1ncnc2c1cnn2-c1ccc(F)cc1	24%	6	-5%	22%	-4%
CC(=O)N1c2ccccc2CC1C(=O)N1CCN(c2cccc(Cl)c2)CC1 (centres undefined)	-15%	-5	5%	-13%	-17%
COc1ccc(OC)c(NS(=O)(=O)c2ccc3[nH]c4c(c3c2)CCCCC4)c1	?	2	?	-32%	?
Oc1ccc(NCc2ccccc2OCc2ccccc2F)cc1	-18%	-31	?	-2%	?
Cc1cccc(N2CCN(C(=O)Cn3c(C)c4cnn(-c5ccccc5)c(=O)c4c3C)CC2)c1C	10µM*	-4	-1%	-49%	-29%
COc1ccc(CNC(=O)C2CCN(C(=O)c3cnn(-c4ccccc4)c3-n3cccc3)CC2)cc1	?	0	89µM*	-44%	0%
COc1cccc2cc(C(=O)NCCc3c(C)[nH]c4ccc(F)cc34)c(=O)oc12	8%	16	-1%	5%	-24%
CC(C)CC(=O)Nc1cccc(-c2cn3cccnc3n2)c1	78%	45	-1%	16µM*	-12%
O=C1NC(=O)C(c2c[nH]c3ccccc23)=C1c1c[nH]c2ccccc12	nt	nt	11µM*	nt	-25%
Cc1ccc(Sc2ccc(N3CCC(C(=O)Nc4cc(C)cc(C)c4)CC3)nn2)cc1	2%	?	14%	-12%	-1%
Cc1ccc(NS(=O)(=O)c2cc3c(cc2NC(C)CO)NC(=O)CC3)cc1C (centres undefined)	nt	nt	-3%	nt	4%[53.3 µM]
Cc1ccc(S(=O)(=O)CC(=O)Nc2nc3c(C)cc(C)cc3s2)cc1	-22%	-13	-1%	-11%	?
COCCN1C(=O)c2[nH]nc(-c3c(C)cc(C)cc3O)c2C1c1cccc(O)c1 (centres undefined)	?	85*	13%	-41%	3%
CCOC(=O)c1nn(-c2ccccc2)c(=O)c2c(N)sc(C)c12	nt	nt	-4%	nt	nt
O=C(Nc1ccc(SC(F)F)cc1)c1cc(-c2ccc3c(c2)OCCO3)on1	10µM*	-6	7%	-64%	-5%
Cc1ccc(-c2nc3cccc(C)n3c2Nc2ccc3c(c2)OCO3)o1	14%	-21	?	?	-25%
O=S(=O)(Nc1ccccc1)c1ccc(O)c2ncccc12	nt	nt	14%	nt	nt
C[C@H](NC(=O)CCC(F)(F)F)C(=O)N[C@@H]1C(=O)N(CCO)c2ncccc2-c2ccccc21	nt	nt	14%	nt	nt
O=C(Nc1ncc(Cc2ccc(C(F)(F)F)cc2)s1)c1cnc(-c2ccccc2)s1	nt	nt	7%	nt	nt
CCCCc1ccc(NS(=O)(=O)c2cc3c4c(c2)CC(=O)N4CCC3)cc1	?	105*	3%	-35%	?
CCCCCCCCCCCCCCCC[n+]1ccccc1	?	12	22µM*	-58%	-8%[53.3 µM]

Screening results from PubChem BioAssay.
